# A number with no mark means an inactive call.
# Test system: Vero E6 infected with SARS-CoV-2
# Assay: inhibition of SARS-CoV-2 cytopathic effect; higher = more antiviral protection, active = above 15
# Settings: 48 h
SMILES,inhibition of SARS-CoV-2 cytopathic effect (1 nM) [%],inhibition of SARS-CoV-2 cytopathic effect (8.33 nM) [%],inhibition of SARS-CoV-2 cytopathic effect (100 nM) [%],inhibition of SARS-CoV-2 cytopathic effect (833.33 nM) [%],inhibition of SARS-CoV-2 cytopathic effect (10000 nM)
COc1ncc2cc(C(=O)Nc3cc(C(=O)NCc4cccc(Cl)c4)ccc3Cl)c(=O)[nH]c2n1,-2.51,1.46,0.99,0.54,2.62%
Cc1cc(Nc2ncc(Cl)c(Nc3ccccc3S(=O)(=O)C(C)C)n2)c(OC(C)C)cc1C1CCNCC1 [ceritinib],-0.41,1.21,2.17,-2.36,58.8% (active)
CCN(CC)CCOC(=O)C(c1ccccc1)C1CCCCC1 (stereo not given) [drofenine],-1.59,1.9,-1.61,-1.42,1.22%
COC1CCN(c2cccc(-c3cc(NC(C)=O)nc(-n4nc(C)cc4C)n3)n2)CC1,0.48,2.72,2.53,1.74,-0.2%
c1cc(Nc2cc(C3CC3)n[nH]2)nc(Nc2ccc3[nH]cnc3c2)n1,-2.31,-1.82,-0.35,-0.79,5.62%
CC(O)COC[C@H]1O[C@@H]2O[C@H]3[C@H](O)[C@@H](O)[C@@H](O[C@H]4[C@H](O)[C@@H](O)[C@@H](O[C@H]5[C@H](O)[C@@H](O)[C@@H](O[C@H]6[C@H](O)[C@@H](O)[C@@H](O[C@H]7[C@H](O)[C@@H](O)[C@@H](O[C@H]8[C@H](O)[C@@H](O)[C@@H](O[C@H]1[C@H](O)[C@H]2O)O[C@@H]8COCC(C)O)O[C@@H]7COCC(C)O)O[C@@H]6COCC(C)O)O[C@@H]5COCC(C)O)O[C@@H]4COCC(C)O)O[C@@H]3COCC(C)O (stereo partly drawn) [hydroxypropyl-beta-cyclodextrin],1.48,-0.26,1.56,0.29,0.7%
C[n+]1cccc(C(=O)[O-])c1 [trigonelline],5.14,3.85,1.81,1.44,0.82%
O=C(OCCN1CCOCC1)c1cccnc1Nc1cccc(C(F)(F)F)c1 [morniflumate],-1.61,-3.25,-3.87,-4.12,-5.47%
O=C(Cc1ccc(Cl)c(Cl)c1)N1CCCC[C@@H]1CN1CCCC1,-0.96,2.64,1.57,-0.63,-4.8%
CCCCC[C@H](O)/C=C/[C@H]1[C@H](O)CC(=O)[C@@H]1C/C=C\CCCC(=O)O [dinoprostone],-2.72,0.16,-4.2,0.3,0.05%
CN1C(C(=O)Nc2ccccn2)=C(O)c2ccccc2S1(=O)=O [piroxicam],0.3,-0.73,0.15,0.8,1.41%
Nc1c(S(=O)(=O)O)cc(Nc2cccc3ccccc23)c2c1C(=O)c1ccccc1C2=O,-0.33,-0.72,-2.22,-1.16,-4.63%
S=C(S)N1CCCC1 [pyrrolidine-dithiocarbamate],2.71,4.55,4.28,12.7,24.8% (active)
CC(C)c1noc(N2CCC(COc3ccc(-c4ccc(S(C)(=O)=O)cc4)nc3)CC2)n1,-1.46,-1.84,-1.48,-0.49,-0.23%
C=C(c1ccc(C(=O)O)cc1)c1cc2c(cc1C)C(C)(C)CCC2(C)C [bexarotene],-0.21,-0.07,0.42,0.85,0.03%
OCc1cc([C@@H](O)CNCCCCCCOCCOCc2c(Cl)cccc2Cl)ccc1O [vilanterol],-1.65,-1.28,0.86,-0.19,-2.68%
C[C@H](NC(=O)Cc1cc(F)cc(F)c1)C(=O)N[C@@H]1C(=O)N(C)c2ccccc2-c2ccccc21,-2.68,-3.21,-6.27,-7.86,-8.97%
Cc1cc(O)c2c(c1)C(=O)c1cccc(O)c1C2=O [chrysophanic-acid],-0.27,0.87,0.28,-0.5,5.09%
CC[C@H]1OC(=O)[C@H](C)[C@@H](O[C@H]2C[C@@](C)(OC)[C@@H](O)[C@H](C)O2)[C@H](C)[C@@H](O[C@@H]2O[C@H](C)C[C@H](N(C)C)[C@H]2O)[C@](C)(O)C[C@@H](C)C(=O)[C@H](C)[C@@H](O)[C@]1(C)O [erythromycin],-0.74,-0.54,-1.16,2.65,1.91%

SMILES,inhibition of SARS-CoV-2 cytopathic effect (1 nM) [%],inhibition of SARS-CoV-2 cytopathic effect (8.33 nM) [%],inhibition of SARS-CoV-2 cytopathic effect (100 nM) [%],inhibition of SARS-CoV-2 cytopathic effect (833.33 nM) [%],inhibition of SARS-CoV-2 cytopathic effect (10000 nM)
CS(=O)(=O)c1cc(F)cc2c3c(n(Cc4ccc(Cl)cc4)c12)[C@@H](CC(=O)O)CC3 [laropiprant],0.24,-3,-0.36,1.31,2.04%
CC(=O)Oc1c(C)cc(OCC(O)CNC(C)C)c(C)c1C (stereo not given) [metipranolol],-0.83,0.56,0.06,-1.66,-3.06%
NCC(CS(=O)(=O)O)c1ccc(Cl)cc1 (stereo not given) [saclofen],0.43,0.42,-1.16,4.89,1.7%
C[C@]12CCC(=O)C=C1CC[C@@H]1[C@@H]2C(=O)C[C@]2(C)C(=O)CC[C@@H]12 [adrenosterone],0.47,-2.37,0.08,1.4,2.11%
CCn1c(=O)/c(=C2\Sc3ccccc3N2C)s/c1=C\c1cccc[n+]1CC,-0.41,2.22,-0.82,-0.9,-6.25%
CC(O)c1cc(C(=O)N[C@@H](C)Cn2ccc(-c3ccc(C#N)c(Cl)c3)n2)n[nH]1 (stereo not given in full),1.69,0.5,0.89,-0.69,0.64%
COc1cc2c(Nc3ccc(Cl)c(Cl)c3F)ncnc2cc1OC[C@@H]1C[C@@H]2CN(C)C[C@@H]2C1,-2.06,-2.66,-5.42,-14.7,-22.4%
C=CCCCCCCCCC(=O)[O][Zn][O]C(=O)CCCCCCCCC=C [zinc-undecylenate],0.73,0.52,-0.83,0.72,2.73%
CONC(=N)c1ccc(-c2ccc(-c3ccc(C(=N)NOC)cc3)o2)cc1 [pafuramidine],-0.94,1.16,-0.24,0.72,2.7%
Cc1ccc(S(=O)(=O)Nc2ccc3c(c2)c(C(=O)C(F)(F)F)cn3CC(=O)N[C@@H](CC(C)C)C(=O)O)cc1,0.38,-1.93,-1.37,0.8,3.55%
O=C(O)C[C@H](O)C[C@H](O)/C=C/c1c(C2CC2)nc2ccccc2c1-c1ccc(F)cc1 [pitavastatin],1.96,3.86,3.12,2.39,6.01%
C[N+](C)(C)CCOC(N)=O [carbachol],1.16,1.84,-1.48,2.68,4.16%
Cc1cc(Nc2ncnc3ccc(NC4=NC(C)(C)CO4)cc23)ccc1Oc1ccn2ncnc2c1 [tucatinib],-2.37,0.54,-5.16,-3.64,-12.7%
CN(C)NC(=O)CCC(=O)O [daminozide],-0.2,2.15,0.35,0.11,1.18%
Brc1ccc(NC2C3CC4CC(C3)CC2C4)cc1 (stereo not given) [bromantan],-1.24,-0.71,-0.8,0.76,1.67%
COc1cc(N)c(Cl)cc1C(=O)OCCCN1CCCCC1,3.12,-0.29,3.25,4.22,1.72%
COc1ccc(/C=C/C(=O)Nc2ccccc2C(=O)O)cc1OC [tranilast],-0.23,-1.52,-1.22,0.97,1.42%
CCCCCS(=O)(=O)CCCCCCCCCCn1c(-c2ccc(O)cc2)c(C)c2cc(O)ccc21,1.18,-2.92,-0.42,-1.6,-5.93%

# Source: the supplement of paper PMC13380429
